# From PubChem BioAssay AID463173 (ICCB-Longwood Screening Facility, Harvard Medical School, 2010)
# Hit rate of the full screen: of about 52,000 compounds, about 1,700 (3.3%) were called active. Shown is part of a subset that was picked to be rich in actives. Values without a mark were called inactive. Rule as the data show it: active = survival mostly below about 52% (no sharp cut-off); inactive = mostly above about 56%.
# Test system: Wild type
# Assay: growth inhibition of S. aureus wild type versus tarO mutant, primary screen, teichoic acid synthesis inhibitors, RN4220, OD600 (AID 463173)
# Settings: S. aureus RN4220 wild type/DeltatarO growth, OD600, 18 h, hits give low values, screened at 18.75 µg/mL (by protocol)
row,SMILES,survival
1,Cc1ccc(NC(=O)CC(c2ccc(F)cc2)N2Cc3ccccc3C2=O)cc1C (stereo not given),88%
2,COc1ccc(N2CC(NC(=O)CCCc3ccccc3)CC2=O)cc1 (stereo not given),0% (active)
3,COc1ccc2sc(N(Cc3cccnc3)C(=O)c3ccco3)nc2c1,-4% (active)
4,CCN(C(=O)CCS(=O)(=O)c1ccc2c(c1)oc(=O)n2C)c1ccc(OC)cc1,70%
5,O=C(NCCCN1CCN(c2ccccc2)CC1)c1nnc(Cc2ccc(F)cc2)o1,98%
6,CCOc1ccc(-c2ncccc2O)cc1,106%
7,COc1ccc2c(c1)c1c(c(=O)n(Cc3ccccc3)c(=O)n1CC(=O)Nc1ccccc1F)n2C,129%
8,COc1ccc(-n2nnc(-c3nc(-c4cccs4)no3)c2N)cc1OC,100%
9,CCOC(=O)c1ccc(CN(Cc2ccc(F)cc2)S(=O)(=O)c2ccc(F)cc2)cc1,68%
10,Cc1ccc(NC(=O)Cn2ccn(-c3ccc(F)c(F)c3)c(=O)c2=O)cc1C,78%
11,Cc1cccc(OCc2cc(=O)n3c4c(sc3n2)CCCC4)c1C,128%
12,Cc1cccc(C)c1NC(=O)CN1C(=O)CCSc2ccc(S(=O)(=O)N3CCCC3)cc21,72%
13,O=C(Nc1ccccc1C(F)(F)F)N1CC=C(c2c[nH]c3ccccc23)CC1,127%
14,CCN(CC)c1ccc(NC(=O)CN2C(=O)c3cccnc3Sc3ccccc32)c(C)c1,-4% (active)
15,CCCCC(=O)OC1=C(C(=O)c2ccccc2)N(CCC)S(=O)(=O)c2ccccc21,43%
16,Cc1ccc(Cl)cc1N1CCN(C(=O)c2ccc3c(Cl)c4c(nc3c2)CCCC4)CC1,29%
17,COc1ccc(-c2[nH]ncc2C(=O)NCc2cccc(F)c2)cc1,78%
18,CCOc1ccc(-c2nnc(SCC(=O)c3ccc(F)cc3)n2-c2ccccc2)cc1,153%
19,O=C(CCCCCn1c(=O)[nH]c2ccccc2c1=O)NCCc1ccccc1,92%
20,COc1ccc(NC(=O)CSc2ncc3c(n2)-c2ccccc2N(Cc2ccc(C)cc2)S3(=O)=O)cc1Cl,134%
21,O=C(CN1C(=O)COc2ccc(S(=O)(=O)N3CCOCC3)cc21)NCc1ccc(Cl)cc1,78%
22,COc1ccc(NC(=O)c2nc(S(=O)(=O)Cc3ccc(C)cc3)ncc2Cl)cc1,81%
23,C/C(=N\NC(N)N)C1CCCCCCCCCCC1,-1% (active)
24,COc1ccc(CCNc2nc(-c3ccccc3OC)cc(C(F)(F)F)n2)cc1OC,-8% (active)

row,SMILES,survival
1,CCOC(=O)c1cnc2c(ccc3ccccc32)c1Nc1ccc(Cl)cc1,30%
2,CC(=O)Nc1ccc(Nc2c3c(c(C#N)c4nc5ccccc5n24)CCC3)cc1,100%
3,COC(=O)c1ccccc1NC(=O)CSc1cc(-c2ccccc2)nc(C)n1,92%
4,S=c1n(-c2ccccc2)cnn1CN1CCCCC1,96%
5,O=C(CN1C(=O)COc2ccc(S(=O)(=O)N3CCCCCC3)cc21)NCCc1ccccc1,92%
6,CC(C)c1ccc(NC(=O)c2cccc3c2C(=O)N(C2CCCCC2)C3)cc1,1% (active)
7,Cc1ccc(-c2onc(C)c2C)cc1S(=O)(=O)Nc1ccc(Cl)cn1,89%
8,Cc1c(NC(=O)C(C)(C)Oc2ccc(Cl)cc2)cccc1-c1nc2ncccc2o1,-3% (active)
9,Cc1cc(C)cc(Nc2cc(-c3ccccc3)nc(C)n2)c1,10% (active)
10,CC(=O)Nc1ccc(S(=O)(=O)N2CCC(Oc3ccc(-n4cnnn4)cc3)CC2)cc1,118%
11,COC(=O)CSc1n[nH]c(CNc2cccc(C)c2)n1,108%
12,OC1N(CN2CCN(c3ccccc3F)CC2)c2ccccc2C12OCCCO2 (stereo not given),104%
13,COc1cc2c(cc1OC)n(CC(=O)c1ccc(C)cc1C)c(=O)n1nc(CCn3nc(C)cc3C)nc21,74%
14,CCC(=O)C1=C(c2ccc(F)cc2)N(C(=O)CC)n2c(nnc2-c2ccc(OC)cc2)S1,53%
15,Cc1ccc(CNS(=O)(=O)c2c(C(=O)N3CCC(C)CC3)c(C)n(C)c2C)cc1,76%
16,Fc1ccc(Nc2ncnc3onc(-c4cccc(Cl)c4)c23)c(F)c1,79%
17,COc1ccc(CNC(=O)CCC2N=C3c4ccccc4N=C(SCc4ccc(F)cc4)N3C2=O)cc1 (stereo not given),82%
18,O=C(Nc1cccc2cccnc12)c1cccc2c(Br)cccc12,77%
19,Cc1ccc(CSc2oc(-c3cccs3)nc2S(=O)(=O)c2ccc(C)cc2)cc1,128%
20,CSc1nc2sc3c(c2c(=O)n1Cc1ccccc1)CCC(C(C)(C)C)C3 (stereo not given),113%
21,Cc1ccc(S(=O)(=O)Nc2cc3c(cc2C)n(C)c(=O)c(=O)n3C)cc1,-4% (active)
22,COC(=O)c1cc2oc(C)cc2n1Cc1cc(C)ccc1C,-2% (active)
23,CCN(CC)/C(=N/OCc1ccc(Cl)cc1Cl)c1nonc1N,100%
24,CCCOc1ccc(C(=O)Nc2ccc3nn(-c4ccc(OC)c(Cl)c4)nc3c2)cc1,145%

row,SMILES,survival
1,CCOc1ccc(-c2nc(SCC(=O)Nc3cc(F)ccc3F)n3[nH]c(=O)cc3n2)cc1,77%
2,CCCC12CN3CC(CCC)(CN(C1)C3c1ccc(OC(C)C)cc1)C2=O (stereo not given),39%
3,O=C(Nc1cccnc1Cl)c1cc(-c2ccc(Cl)cc2)on1,83%
4,Cc1ccc2c(=O)c(C(=O)c3cccc(Cl)c3)cn(CC(=O)NC3CCCCC3)c2n1,126%
5,CC(C)OCCCNC(=O)Cn1ccc2cc(S(=O)(=O)N3CCCCCC3)ccc21,124%
6,CCC(Sc1ncnc2sc3c(c12)CCCC3)C(=O)OC(C)C (stereo not given),-2% (active)
7,COc1ccc(C(=O)NCC(c2ccc3c(c2)OCO3)N2CCN(C)CC2)cc1 (stereo not given),60%
8,Cc1ccc(NC(=O)c2c(C)oc3ccc(O)c(CN4CCCCC4)c23)cc1,86%
9,CCCn1c2ccccc2c2cnn(CC(=O)NCCc3ccc(C)cc3)c(=O)c21,121%
10,Cc1ccc(C)c(N2CCN(c3nc4ccccc4c(=O)n3-c3ccc(Cl)cc3)CC2)c1,78%
11,CCC(C)NS(=O)(=O)c1ccc(N2CCCCS2(=O)=O)cc1 (stereo not given),135%
12,COc1ccc(NS(=O)(=O)c2ccc3c(c2)[C@H]2C=CC[C@H]2[C@@H](c2ccc(C(=O)O)cc2)N3)cc1,68%
13,CCC(=O)Nc1ccc(-c2nc3ncccc3o2)cc1C,85%
14,Cc1ccc(Cl)cc1N(C)C(=O)c1cc2c(Cl)nc3ccccc3c2s1,70%
15,CCCCOC(=O)c1ccc(NC(=O)C2(c3cccs3)CCOCC2)cc1,72%
16,CC1(C)CC(=O)C/C(=N\NC(=O)CCc2ccccc2)C1,122%
17,COc1ccccc1NC(=O)CSc1nncn2c1cc1sccc12,96%
18,COc1ccc(C2CC(=O)N(Cc3ccc(F)cc3)c3ccccc3S2)cc1 (stereo not given),30%
19,O=C(Nc1nc2ccccc2s1)c1ccc(S(=O)(=O)N2CCCC2)cc1,80%
20,Cc1ccccc1Nc1c(-c2ccc(Br)o2)nc2ccc(Cl)cn12,10% (active)
21,Cc1ccc(NC(=O)CCC(=O)N2Cc3ccccc3Oc3ncccc32)cc1Cl,82%
22,CCOC(=O)c1sc2ccccc2c1S(=O)(=O)Nc1ccc(C(C)=O)cc1,90%
23,O=C(CCc1ccccc1)NC1CC(=O)N(c2cccc(F)c2)C1 (stereo not given),81%
24,Cc1ccc(OC(=O)CSc2nnc(CNC(=O)c3ccccc3)o2)cc1,87%

row,SMILES,survival
1,Cc1ccc(C)c(NC(=O)CCNS(=O)(=O)c2ccc3c(c2)CCCC(=O)N3)c1,-6% (active)
2,Cc1c(-c2nsc(NC(=O)c3ccccc3)n2)nnn1-c1ccc(C(F)(F)F)c(Cl)c1,80%
3,CCOC(=O)N1CCc2c(sc(NCc3sccc3C)c2C(=O)Nc2cc(Cl)ccc2OC)C1,80%
4,Cc1cccc(NCc2nc3ccccc3n2CCOc2ccccc2C)c1,-18% (active)
5,CCn1nnc2cc(C(=O)Nc3ccc(C)c(Cl)c3)ccc21,53%
6,CSc1ccc(CCNC(=O)c2c(C)oc3ncn(C)c(=O)c23)cc1,-4% (active)
7,CCOC(=O)c1c(C)n(-c2ccccc2)c2ccc(OC(=O)c3cccc(Cl)c3)cc12,78%
8,CCN1CCN(c2c(S(=O)(=O)c3ccc(Cl)cc3)cnc3ccccc23)CC1,82%
9,COc1ccc(OC)c(C(=O)CC2(O)C(=O)N(Cc3ccccc3C)c3ccccc32)c1 (stereo not given),118%
10,CCN(C(=O)/C=C/c1cc(OC)c(OC)c(OC)c1)C1CCCCC1,107%
11,Cc1ccccc1NS(=O)(=O)c1ccc2c(c1)NC(=O)CCS2,57%
12,Cc1c(Cl)cccc1-n1ncc(C(=O)N2CCN(C)CC2)c1C1CCN(C(=O)OC(C)(C)C)CC1,87%
13,CCSc1oc(-c2cccs2)nc1S(=O)(=O)c1ccc(Br)cc1,51%
14,CCOC(=O)C1CCCN(c2ncnc3c2nnn3C)C1 (stereo not given),121%
15,CCN1c2ccccc2-c2nc(SCC(=O)Nc3cc(OC)cc(OC)c3)ncc2S1(=O)=O,32%
16,Cc1cc(C(=O)N2CCN(c3cccc(C)c3C)CC2)c2c(C)nn(-c3ccccc3)c2n1,121%
17,CCOc1ccc(OCC)c(NC(=O)c2csc3c2CCCC3)c1,-1% (active)
18,Cc1nc2nc(NC(=O)CC(C)C)[nH]n2c(=O)c1Cc1ccccc1,110%
19,Cc1ccccc1C(=O)Nc1c(C)nc2ccccn2c1=O,10% (active)
20,CC1CCCCN1CCCNC(=O)c1[nH]c2ccccc2c1Sc1ccc(Cl)cc1 (stereo not given),-1% (active)
21,Cc1ccn2c(Nc3ccccc3C)c(-c3ccccc3)nc2c1,-3% (active)
22,CCOC(=O)C1NC(=O)CC1c1ccccc1 (stereo not given),99%
23,Cc1ccc(NCC(=O)N=Nc2c(O)[nH]c3ccccc23)cc1,114%
